Source: PubChem
ADAM10 inh – human ADAM10 inhibitors, primary screen, biochemical, QFRET, HTS. Disintegrin and metalloproteinase domain-containing protein 10 (Homo sapiens), O14672. recombinant ADAM10, EDANS/DABCYL FRET peptide cleavage, 3 h. inhibition, % at 7 µM. hit rate 0.62% among 370,000;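 active = inhibition above a per-campaign cutoff equal to the mean of compounds falling between control-based bounds plus 3 SD, cut at about 20% in these data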;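 note: 0% = DMSO wells while the 100% control is not disclosed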
Target sequence (O14672 214-748 limits assumed): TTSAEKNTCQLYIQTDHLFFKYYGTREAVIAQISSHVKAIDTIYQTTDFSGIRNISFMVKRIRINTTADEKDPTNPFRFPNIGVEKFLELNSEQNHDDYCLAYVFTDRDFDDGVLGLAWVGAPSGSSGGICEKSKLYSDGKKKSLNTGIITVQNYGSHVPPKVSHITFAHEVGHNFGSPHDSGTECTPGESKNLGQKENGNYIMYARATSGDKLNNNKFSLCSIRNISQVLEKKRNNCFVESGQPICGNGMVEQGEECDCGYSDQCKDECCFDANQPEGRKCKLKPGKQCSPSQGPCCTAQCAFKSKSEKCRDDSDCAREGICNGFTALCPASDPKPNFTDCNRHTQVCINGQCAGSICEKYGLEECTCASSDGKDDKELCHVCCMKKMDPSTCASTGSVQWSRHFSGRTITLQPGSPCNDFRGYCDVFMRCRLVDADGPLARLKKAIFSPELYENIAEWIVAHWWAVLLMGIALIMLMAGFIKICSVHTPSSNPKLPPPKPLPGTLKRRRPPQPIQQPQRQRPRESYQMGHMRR
KLK7 zymogen act – proKLK7 zymogen activators, primary screen, biochemical, fluorescence intensity; Kallikrein-7 (Homo sapiens), P49862; purified proKLK7, EDANS-DABCYL substrate fluorescence; 100% is mature enzyme control, 0% vehicle; activation, % at 7 µM; hit rate 0.9% among 370,000; AID 652039, 2013;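 active = activation above the mean of all tested compounds plus 3 SD, computed per campaign excluding outliers beyond control limits, cut at about 13% in these data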
FGF22 binding – binders of human FGF22 protein, primary screen, FGF22 synaptogenesis inhibitor project, biophysical, thermal shift, single point; Fibroblast growth factor 22 (Homo sapiens), Q9HCT0; recombinant FGF22 thermal shift, SYPRO orange fluorescence; percent of sucrose octasulfate shift, DMSO zero; activity (Tm shift, normalised), % at 9.99 µM; hit rate 1.5% among 340,000; AID 651658, 2012;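 active = mean Tm shift, scaled 0 neutral to 100 positive control, at about 1.3% or above, every replicate too, limit read from the data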
ADAM17 inh – ADAM17 inhibitors, primary screen, biochemical, QFRET | Disintegrin and metalloproteinase domain-containing protein 17 (Homo sapiens), P78536 | recombinant ADAM17, EDANS/DABCYL FRET peptide cleavage | inhibition, % at 6.95 µM | hit rate 0.83% among 370,000 | AID 720648, 2013;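 active = inhibition above the mean of compounds lying between control limits plus 3 SD, set per campaign, cut at about 8.5% in these data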;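 note: 0% = DMSO-only wells as the low control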
rRNA inh HTS – reduced GFP signal of wild-type E. coli, primary screen, bacterial rRNA inhibitor project, GFP/RFP fluorescence, OD600, single point; E. coli WT GFP vs humanized-ribosome RFP mutants, 24 h; stronger effect = lower value; DMSO median 0, no signal -100; GFP signal change (wild-type ribosome), % (concentration not given with the values); hit rate 1.6% among 350,000;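 active = significant combined selectivity score with lowered wild-type GFP, culture density cut under 30%, mutant RFP and density less affected; inactive = any of these conditions unmet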
* = called active by the depositor; i = inactive; nt = not tested or not shown. Most compounds without a hit are left out; they make up all but 3.8% or so of the library.

SMILES	ADAM10 inh	KLK7 zymogen act	FGF22 binding	ADAM17 inh	rRNA inh HTS
N#Cc1c(C(F)(F)F)cc(-c2ccc(F)cc2)[nH]c1=O	i	8	0	-401	-24
CCOCc1[nH]c(=S)[nH]c(=O)c1Cc1ccc(OCC)cc1	1	0	43*	-2	15
N=c1c2c(n(Cc3ccc(Cl)cc3)c3c1CCC3)CCC2	2	0	0	2	-53*
CCC(CC)NC(=O)Nc1cccc(C)c1C	7	0	43*	-2	5
COc1ccc(NC(=O)N(C)C[C@@H]2Oc3ccc(NS(=O)(=O)c4ccc(C)cc4)cc3CC(=O)N([C@@H](C)CO)C[C@@H]2C)cc1	nt	nt	nt	nt	2
Cc1noc(C)c1S(=O)(=O)Nc1ccc2c(c1)C(=O)N([C@@H](C)CO)C[C@H](C)[C@H](CN(C)Cc1ccc(C(=O)O)cc1)OCCCC[C@H](C)O2	nt	nt	1.3*	nt	-1
Cn1nc(-c2ccccc2)c(CN2CCN(c3ncccn3)CC2)c1Cl	6	0	0	2	-34*
COc1cccc(-c2ccc3c(c2)[C@@H]2[C@@H](CCN2C(=O)C2CCOCC2)[C@@H](CO)N3)c1	nt	nt	0	nt	-3
O=S(=O)(Nc1nc2ccccc2nc1NCC1CCCO1)c1cccc(Cl)c1 (centres undefined)	-59	1	0	-13	-24*
COc1ccc(CC(=O)OC(C)C(=O)c2ccc(C)cc2)cc1 (centres undefined)	-3	0	0	0	-30*
COc1ccc2c3c([nH]c2c1)[C@@H](CO)N(C(=O)Nc1ccc(F)cc1)CC31CCN(S(=O)(=O)c2cn(C)cn2)CC1	nt	nt	nt	nt	2
CS(=O)(=O)c1ccc(Cl)c(NC(=O)CCc2ccccc2)c1	-2	0	43*	-2	9
O=C(Cn1nc(-c2ccccc2F)ccc1=O)Nc1ccc(S(=O)(=O)N2CCCCCC2)cc1	6	0	nt	1	nt
O=C(Nc1cccc([N+](=O)[O-])c1)Nc1cccc([N+](=O)[O-])c1	13	0	0	-4	-18*
COc1cc(OC)c(N(C)S(=O)(=O)c2cccc(C(=O)NC3=NCCS3)c2)cc1Cl	2	1	0	0	-23*
C[C@H]1CC=CC[C@H](c2ccc3c(c2)OCO3)NC(=O)[C@@H](Cc2ccccc2)N(C)C(=O)c2ccccc2O1 (mixture of isomers)	nt	nt	nt	nt	-8
CC(=O)c1sc(NC(=O)c2ccc(C)c(C)c2)nc1C	5	0	44*	1	20
COCC#Cc1ccc([C@@H]2[C@@H](CO)N3C(=O)CN(C(=O)C4CCOCC4)C[C@H]23)cc1	nt	nt	nt	nt	3
Nc1ccc(C(=O)OCC(=O)N2CCOCC2)cc1[N+](=O)[O-]	-3	-1	43*	0	nt
COc1cc(/C=N/NC(=O)c2ccccc2)ccc1O	-1	0	42	4	15
O=C(COC(=O)CCC(=O)c1ccc(F)cc1)NCc1ccccc1Cl	-1	0	0	-2	-30*
CCOc1ccccc1OCCCC(=O)N1CCN(S(=O)(=O)c2cc(F)ccc2F)CC1	-10	0	0	-5	-20*
CC(=O)N(C)C[C@H]1Oc2c(N)cccc2C(=O)N(C)C[C@@H]1C	nt	nt	nt	nt	2
Cc1ccnc(NS(=O)(=O)c2ccc(NC(=O)c3ccc([N+](=O)[O-])s3)cc2)n1	4	0	44*	-1	9
CC(C)(C)[S@](=O)N1Cc2cc(C(=O)NCc3ccccc3F)nc(-c3cccc(-c4cncnc4)c3)c2[C@@H]1CCO	nt	nt	0	nt	-35
SMILES	ADAM10 inh	KLK7 zymogen act	FGF22 binding	ADAM17 inh	rRNA inh HTS
CO[C@H](CN(C)C(=O)c1ccc2c(c1)OCO2)[C@@H](C)CN([C@@H](C)CO)S(=O)(=O)c1ccccc1	nt	nt	0	nt	1
COc1ccc(CNS(=O)(=O)CCNC(=O)c2ccc3c(c2)OCO3)cc1	-13	0	0	-1	2
O=C(Cc1cccc2ccccc12)Nc1ccccc1	5	0	0	-4	4
CC(C)NC(=O)Nc1ccc2c(c1)C(=O)N([C@H](C)CO)C[C@H](C)[C@H](CN(C)C(=O)NC(C)C)O2	nt	nt	0	nt	2
Cc1nn(-c2ccccc2)c(Cl)c1/C=N/NC(=O)OC(C)(C)C	2	0	0	2	-20*
Cc1ccc(S(=O)(=O)c2nc(-c3ccccc3)oc2NCc2cccnc2)cc1	7	0	nt	0	nt
CCOc1cccc2sc(N(CCCN(C)C)C(=O)c3ccc(S(=O)(=O)N4CCCCCC4)cc3)nc12	0	0	nt	-2	-24*
CC1CCN(S(=O)(=O)c2ccc(NC(=O)Cn3nnc(-c4ccccc4)n3)cc2)CC1	19	1	nt	10*	nt
COc1ccc(F)cc1-c1cc(C(=O)NCc2ccc(F)cc2)[nH]n1	-2	0	0	4	-16
COc1cccc(S(=O)(=O)N[C@@H]2C=C[C@H](CC(=O)NCc3ccc(F)cc3)O[C@@H]2CO)c1	nt	nt	-1	nt	-3
CC1CN(C)C(C)C/C1=N/Oc1ccccc1[N+](=O)[O-] (centres undefined)	-7	0	44*	-2	-1
S=c1[nH]cnc2scc(-c3ccccc3)c12	-2	0	0	5	-29*
O=C(Nc1ccc(F)cc1)N[C@H]1CC[C@@H](CCNC(=O)c2ccccc2F)O[C@@H]1CO	nt	nt	nt	nt	-3
CCCCCC(=O)NC(=S)Nc1cccc(C(C)=O)c1	-2	0	44*	1	-13
CC(C)C(=O)Nc1ncc(Cc2ccc(Cl)cc2)s1	6	0	0	4	-28*
COCCNC(=O)C[C@H]1CC[C@H]2[C@@H](COc3ccc(NC(=O)CC(F)(F)F)cc3C(=O)N2C)O1	nt	nt	0	nt	4
CC1CC(=O)N(c2ccc(NCCc3ccc(O)cc3)c([N+](=O)[O-])c2)C1=O (centres undefined)	13	0	42	2	-22*
CCc1cc2c3c([nH]c2cc1S(=O)(=O)N1CCC2(CC1)OCCO2)CCCC3=O	-6	1	0	-1	-26*
NC(=O)Cc1ccc(C(=O)c2ccc(Cl)cc2)s1	2	0	0	-4	-24*
CCN(C(=O)Cc1c(C(=O)O)n(C)c2ccccc12)c1ccc(F)cc1	-3	0	43*	-2	10
Cc1oc(-c2cc(F)ccc2F)nc1CN1CCN(c2ncnc3ccccc23)CC1	-8	0	0	-3	-19
O=C(C1CC1)N1C[C@@H]2[C@H](c3ccccc31)[C@@H](CO)N2C(=O)c1cccc(F)c1	nt	nt	0	nt	1
